Luc counter: Counterscreen for Luciferase (Kinase-Glo TM) Inhibition; actives 0.28% (n = 200,000); Kinase-Glo luciferase, ATP luminescence, 8 min; Potency, µM (highest dose often 38.3 µM), for the others: at the top dose activity change, negative = inhibition, actives largely listed as inhibitors; AID 1379, 2008; Luciferin 4-monooxygenase (Photuris pensylvanica), Q27757; also: nearly all actives have a fitted effect of over 60% in size
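Recombinant Kinase-Glo luciferase, 10 uM ATP (linear range), luciferin; imidazole pH 7.2 / KCl / MgCl2 / Tween / BSA buffer; 8 min RT; luminescence.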
Gal4-VP16 FLuc: VP16 counterscreen qHTS for inhibitors of ROR gamma transcriptional activity. Potency, µM (doses to about 53.6 µM), without a hit: at the top dose activity, negative = inhibition, hits mostly inhibitors. Drosophila S2 Gal4-VP16 UAS-luciferase, luminescence, 20 h. AID 2546, 2010. actives 3.5% (n = 310,000);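 also: Gal4-VP16 expression switched on by copper sulfate through the metallothionein promoter; nearly all actives have a fitted effect of over 50% in size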
RORgamma inh: qHTS for inhibitors of ROR gamma transcriptional activity. Nuclear receptor ROR-gamma (Mus musculus), P51450. Potency, µM (series often up to 53.6 µM), inactives show top-dose activity change, negative = inhibition, hits mostly inhibitors. actives 5.4% (n = 310,000). AID 2551, 2010. Drosophila S2 Gal4-RORgamma UAS-luciferase reporter, 20 h; also: nearly all actives have a fitted effect of over 60% in size
Target sequence (P51450 whole entry, looked up, the tested form may be a part): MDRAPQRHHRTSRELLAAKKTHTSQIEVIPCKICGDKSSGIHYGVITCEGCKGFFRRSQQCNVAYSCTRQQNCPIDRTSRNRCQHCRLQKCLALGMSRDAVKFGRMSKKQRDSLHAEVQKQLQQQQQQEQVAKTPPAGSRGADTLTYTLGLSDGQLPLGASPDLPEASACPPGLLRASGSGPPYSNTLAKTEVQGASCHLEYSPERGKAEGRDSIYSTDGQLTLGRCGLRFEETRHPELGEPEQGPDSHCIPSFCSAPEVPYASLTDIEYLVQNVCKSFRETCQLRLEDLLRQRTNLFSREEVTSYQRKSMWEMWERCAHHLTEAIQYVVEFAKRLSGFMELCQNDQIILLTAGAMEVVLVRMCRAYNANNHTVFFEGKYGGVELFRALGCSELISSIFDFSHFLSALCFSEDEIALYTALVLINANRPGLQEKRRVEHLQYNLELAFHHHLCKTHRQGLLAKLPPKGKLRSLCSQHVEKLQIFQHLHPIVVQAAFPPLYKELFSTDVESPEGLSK
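A Gal4/UAS one-hybrid system in insect cells: metallothionein-promoter Gal4–ROR gamma fusion plus Photinus luciferase reporter. Copper sulfate 700 uM final, 20 hr ambient incubation, luminescent detection after 10 min with reagent.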
An asterisk follows results filed as active; ? = inconclusive; nt = no result shown; ! = not active in a repeat; [ ] = another dose, or the depositor's remark. An excerpt weighted towards active compounds, which were near 6.4% of everything screened. Calls follow the shape of the dose curve; as a rule, active = well fitted curve in the direction sought with a large enough effect; inconclusive = small, poorly fitted or top-dose-only effect, or another doubt; inactive = no such curve, though single readings can be large; an effect the other way counts as inactive or inconclusive. % is scaled to controls: 0 for no effect and ±100 for the full control effect; potency is read from the fitted curve at half-maximal effect.

SMILES	Luc counter	Gal4-VP16 FLuc	RORgamma inh
O=C(NC(=S)Nc1cccc2cccnc12)c1ccccc1	-2%	6.3µM*	2.2µM*
O=C(NC1=NCCS1)C1COc2ccccc2O1 (stereo not drawn)	7.9µM*	4.5µM*	6.3µM*
COc1ccc(OC)c(NS(=O)(=O)c2ccc(Br)s2)c1	0%	-6%	16%
NS(=O)(=O)c1ccc(O)c(N2C(=O)c3cccc4c(C(=O)c5ccccc5)ccc(c34)C2=O)c1	-4%	1%	12%
Cc1cc(C)c(NC(=O)CSc2nnc(CNC(=O)c3ccco3)o2)c(C)c1	nt	-8%	-16%
CCC(=O)[C@]12O[C@@]3(C4C(=O)OCCC41)N(Cc1ccccc1)C(C)=C(C(=O)OC)C(c1ccccc1)N3C2=O (stereo partly drawn)	nt	-4%[10 µM]	5%[10 µM]
C/C(=N\NC(=O)COc1ccc(C(C)(C)C)cc1)c1ccccc1	1%	4%	1%
COc1ccc(-n2nc3cc(C)c(N)cc3n2)cc1Cl	nt	17%	-6%
O=C(c1ccccc1F)N1CCN(c2ccc([N+](=O)[O-])c(NCc3cccnc3)c2)CC1	nt	-6%	26%
O=C(Nc1ncnc2sc3c(c12)CCCCC3)c1ccco1	0%	?	?
O=C(CSc1nnc(CNC(=O)c2ccc(F)cc2)o1)NCc1ccc2c(c1)OCO2	nt	2%	-21%
O=S(=O)(CCc1ccncc1)c1ccc(Cl)cc1	nt	-6%	21%
CCOc1ccc(NS(=O)(=O)c2cc(OC)ccc2OC)cc1	-5%	2%	-2%
CN(C)CCCNC(=O)CCc1nc2ccccc2c(=O)[nH]1	0%	-12%	-18%
CCCCCC(=O)Nc1nc2ccccc2[nH]1	-3%	?	6.3µM*
COc1ccccc1C(=O)OCc1ccc2sc(C)nc2c1	-3%	3%	25%
O=S1(=O)CCN(C(CCO)c2cccc(C(F)(F)F)c2)CC1 (stereo not drawn)	0%	-30%	-11%
CC(C)N=C(NS(=O)(=O)c1ccccc1)C(Cl)(Cl)Cl	0%	?	7.1µM*
CCN(CC)CC(=O)Nc1nc(-c2ccc(Cl)cc2)cs1	-4%	20µM*	8.9µM*
CC(Cc1cccs1)NC(=S)Nc1ccc(Cl)c(Cl)c1 (stereo not drawn)	0%	?	7.9µM*
O=c1c2c(nc3cc(-c4ccc(F)cc4)[nH]n13)CCC2	?	-20%	1%
CCc1nnc(N/N=C/c2cc(C)c(C)cc2C)n1N	nt	?	16µM*
Oc1ccc(N=Nc2ccc3ccccc3c2)cc1	nt	?	6.3µM*
Cc1cc(C)nc(SCCCNCc2c(F)cccc2Cl)n1	nt	2%	-21%
CCCCC/C=C\C/C=C\C/C=C\CCCCCCC(=O)NCCc1ccc(O)c(O)c1	1%	-11%	1%
SMILES	Luc counter	Gal4-VP16 FLuc	RORgamma inh
Nc1nc(Sc2ccc([N+](=O)[O-])cc2[N+](=O)[O-])n[nH]1	nt	6%	-25%
COC(=O)C1=C(C)[C@@H](O)[C@@H](C)[C@H](c2c(OC)c(OC)c(C)c(OC)c2OC)O1	nt	-11%[10 µM]	-2%[10 µM]
CC(C)(C)NC(=O)COC(=O)c1ccccc1Oc1ccccc1	nt	-5%	16%
CCOc1ccc(CCNC(=O)C2CCCN(S(=O)(=O)N3CC(C)CC(C)C3)C2)cc1OCC (stereo not drawn)	nt	-2%	-14%
CC(C)(C)c1ccc(OCCCn2ccnc2)cc1	nt	25µM*	-115%
CN1CCN(c2ncc3nc(CCc4ccccc4)c(=O)n(Cc4ccc(F)cc4)c3n2)CC1	-2%	-25%	-44%
O=C(CSc1nc2ccccc2c(=O)n1Cc1ccccc1)NCc1ccco1	-1%	-3%	9%
O=C(NCCc1ccco1)c1cc(COc2cccc(C(F)(F)F)c2)on1	nt	0%	?
O=C1CCCc2nc(N3CCN(C(=O)c4ccco4)CC3)ncc21	nt	18%	19%
Cc1c(C(=O)OCc2nc3scc(-c4ccccc4)c3c(=O)[nH]2)cccc1[N+](=O)[O-]	1%	-5%	?
Cc1ccc(NC(=O)C2CCN(S(=O)(=O)c3ccc(N4CCCC4=O)cc3)CC2)cc1Cl	nt	3.2µM*	?
c1ccc2c[n+](CCCC[n+]3ccc4ccccc4c3)ccc2c1	-1%[7.66 µM]	nt	nt
CSc1ccc(S(=O)(=O)N2CCC(C(=O)NCCN3CCOCC3)CC2)cc1	nt	0%	-13%
COc1cccc(/C=N/NC(=O)CSc2ccccc2C)c1O	0%	0.79µM*	0.71µM*
CCCn1c(=S)[nH]c2cc(Cl)ccc21	nt	18µM*	5µM*
CCCC(=O)Nc1cc(C(F)(F)F)ccc1N1CCOCC1	5%	-4%[10 µM]	18%
O=C(Nc1cccc2ncccc12)c1cccc(Br)c1	nt	-10%	-17%
Cc1cccc(NS(=O)(=O)c2cc(C(=O)N3CCCCCC3)ccc2C)c1	nt	-10%	13%
Clc1ccc(-c2nc3ccccn3c2CN2CCCCC2)cc1	-3%	-5%	18µM*
Fc1ccccc1	nt	-6%	-6%
CCOc1ccc2nc(NC(=O)CSC3=NCCS3)sc2c1	13%	-18%	14µM*
COc1ccc(S(=O)(=O)NCc2cccnc2)cc1Br	nt	11µM*	?
O=C1/C(=C\c2ccc([N+](=O)[O-])cc2)CCc2ccccc21	13µM*	?	-15%
O=C(O)CCC(=O)Nc1nnc(C(F)(F)F)s1	-3%	-6%	-16%
CS(=O)(=O)Nc1cccc(C2=NN(C(=O)c3ccco3)C(c3cccs3)C2)c1 (stereo not drawn)	nt	-4%	9%
SMILES	Luc counter	Gal4-VP16 FLuc	RORgamma inh
CC1(C)N=C(N)N=C(N)N1c1cccc(OCc2cccc([N+](=O)[O-])c2)c1	0%[7.66 µM]	nt	nt
C=CCSc1n[nH]c(-c2ccc(OCCCC)cc2)n1	1%	8.9µM*	8.9µM*
CC1=CC2=NC(=O)/C(=C/c3cccn3Cc3ccccc3)C(=N)N2O1	nt	?	13µM*
O=C(OC1Cc2c(O)cc(O)cc2OC1c1cc(O)c(O)c(O)c1-c1c(C2Oc3cc(O)cc(O)c3CC2OC(=O)c2cc(O)c(O)c(O)c2)cc(O)c(O)c1O)c1cc(O)c(O)c(O)c1 (stereo not drawn)	-3%	-4%	-14%
CCCCC(=O)Nc1ccc(Cl)cn1	-5%	1%	43%
CC/C(O)=C(/C#N)c1nnc2n1CCCCC2	0%	?	20µM*
COC(=O)c1sc(C(=O)OC)c(C(=O)OC)c1C(=O)OC	-3%	-8%	-5%
CC(C)Cc1cc(CN2CCCC(CO)(Cc3cccc(Cl)c3)C2)[nH]n1 (stereo not drawn)	-9%	5%	-32%
CC1CCN(c2ccc(NC(=O)Cn3c(=O)oc4ccccc43)cc2)CC1	nt	-14%	16%
Cc1cccc(C)c1OCc1nnc(NC(=O)CSc2ccc(Cl)cc2)s1	0%	-1%	-16%
CC(C)(C)NC(=O)C(=O)N/N=C/c1ccc(Br)cc1	-7%	-4%	-7%
S=C(Nc1cccnc1)Nc1ccccc1Br	-2%	-8%	-13%
Cc1cc(C)c(C)c(Cn2c(CO)nc3ccccc32)c1C	-2%	?	2µM*
COc1ccc(Cn2c(C)ccc2C)cc1	4%	14%	8%

Bioassay records from PubChem.
